Screen size: about 5,500 compounds; about 2,000 (36%) were called active. Not shown: some 18% with an inconclusive outcome. No stated cut-off is given here; in the data, active means normalized growth mostly below about 0.91 (no sharp cut-off); inconclusive means no clear call, values can overlap the other calls; inactive means mostly above about 0.92. The list shows a part of the results.
Experiment: chemical genetic growth profiling, strain panel (AID 1159580);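 further: tested at 20 µM; growth read once vehicle control cultures reached saturation at 30 °C; 1 = growth at the plate median or of vehicle wells; lower values mean less growth of the strain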
Conditions: S. cerevisiae deletion strains, growth OD
[1] = locus YAL040C, strain CLN3, active compounds read low
[2] = locus YCL061C, strain MRC1 (second series), active compounds read low
[3] = locus YDR363W, strain ESC2, active compounds read low
[4] = locus YER002W, strain NOP16, active compounds read low
[5] = locus YGR229C, strain SMI1, active compounds read low
[6] = locus YMR263W, strain SAP30, active compounds read low
[7] = locus YNL128W, strain TEP1, active compounds read low
[8] = locus YNL175C, strain NOP13, active compounds read low
[9] = locus YNL197C, strain WHI3, active compounds read low
[10] = locus YNL224C, strain SQS1, active compounds read low
[11] = locus YNL322C, strain KRE1, active compounds read low
[12] = locus YOR083W, strain WHI5 (second series), active compounds read low
[13] = locus YPL055C, strain LGE1, active compounds read low
[14] = locus YPL241C, strain CIN2, active compounds read low
[15] = locus YMR307W, strain GAS1, active compounds read low

Measured: normalized growth

O=C(Nc1cc(C(=O)Nc2ccc(S(=O)(=O)O)cc2S(=O)(=O)O)cc(C(=O)Nc2ccc(S(=O)(=O)O)cc2S(=O)(=O)O)c1)Nc1cc(C(=O)Nc2ccc(S(=O)(=O)O)cc2S(=O)(=O)O)cc(C(=O)Nc2ccc(S(=O)(=O)O)cc2S(=O)(=O)O)c1
inactive: locus YAL013W, strain DEP1, active compounds read low 0.995 | [1] 1.01 | [2] 0.998 | locus YDR150W, strain NUM1, active compounds read low 0.997 | [3] 0.954 | [4] 1.02 | locus YGR078C, strain PAC10, active compounds read low 0.987 | [5] 0.995 | [6] 0.99 | [7] 1 | [8] 1.01 | [9] 1.01 | [10] 0.993 | [11] 1.02 | [12] 0.993 | [13] 0.968 | [14] 1.01

CC(C)(C)c1o[nH]c(=O)c1CC(N)C(=O)O (stereo not given)
inactive: [1] 1.03 | [2] 1.01 | [4] 1 | [15] 0.968 | [7] 1 | [8] 1 | [9] 0.991 | [10] 0.992 | [11] 0.997 | [12] 1 | [14] 1.02

CC1=C[C@@H]2c3cccc4[nH]cc(c34)C[C@H]2N(C)C1
inactive: [1] 0.988 | [4] 0.993 | locus YJR075W, strain HOC1, active compounds read low 1 | [6] 0.996 | [15] 1.01 | [8] 1 | [9] 1.01 | [10] 0.987 | [12] 1

Clc1cc(I)cc(Cl)c1NC1=NCCN1
inactive: [1] 1.01 | [2] 1.01 | [3] 1.02 | [4] 1.01 | [15] 0.987 | [8] 1.01 | [9] 1.01 | [10] 1.01 | [12] 1.06 | [13] 0.986

N=S(=O)(O)Cc1noc2ccccc12
inactive: [1] 0.966 | [2] 1 | [3] 1.03 | [4] 1.01 | [5] 1.01 | [15] 1.01 | [7] 1.05 | locus YNL153C, strain GIM3, active compounds read low 0.998 | [8] 0.996 | [9] 1.02 | [10] 1.01 | [12] 1 | [14] 1.01
